Here are results for 16 compounds from PubChem BioAssay (NCATS).

The subject of assay [1] is CRL-7250. The experiment in a line: Cytotoxic Profiling of Annotated Libraries Using Quantitative High-Throughput Screening (AID 1296008). For max response: % is set by controls: 0 for no effect and ±100 for the full control effect. Note: nearly all actives have a fitted effect of over 60% in size. Note: potency is the fitted concentration of half-maximal effect. Particulars: Five cell lines viability, CellTiter-Glo ATP luminescence, 48-72 h; max response: hits give low values. In a few lines: (§1)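 Cytotoxicity was measured as CellTiter-Glo ATP luminescence, read after 10 min at room temperature. Compound treatment of the cells lasted 48 or 72 hr at 37 degrees Celsius in a qHTS format.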
A general note: In ATP-based viability assays light output follows the ATP content of the culture.

The test system of assay [2] is HaCat. The description is as above. Particulars: Five cell lines viability, CellTiter-Glo ATP luminescence, 48-72 h; max response: hits give low values. In a few lines:
as §1

Assay [3] deals with KB-3-1. The description is as above. Particulars: Five cell lines viability, CellTiter-Glo ATP luminescence, 48-72 h; max response: hits give low values. An outline of the steps:
as §1

The test system of assay [4] is C33A. As to the kind of experiment: Primary qHTS to identify gynecologic anti-cancer compounds using libraries of approved drugs and bioactive compounds (AID 1345084). For activity change, negative = cytotoxicity: % is set by controls: 0 for no effect and ±100 for the full control effect. Note: nearly all actives have a fitted effect of over 55% in size. Note: potency is the fitted concentration of half-maximal effect. Particulars: Gynecologic cancer cell panel viability, ATPlite luminescence, 48 h; series mostly up to 57.5 µM. In a few lines: (§2)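 Five-concentration response, 48 h; readout is ATP-driven luciferase luminescence.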
Background: In qHTS, concentration-response curves come from the screen itself.

The test system of assay [5] is CAOV3. Described as above. Particulars: Gynecologic cancer cell panel viability, ATPlite luminescence, 48 h; series mostly up to 57.5 µM. In a few lines:
as §2

Assay [6] concerns CASKI. The assay is described as above. Particulars: Gynecologic cancer cell panel viability, ATPlite luminescence, 48 h; series mostly up to 57.5 µM. In a few lines:
as §2

Assay [7] concerns Es-2. Described as above. Particulars: Gynecologic cancer cell panel viability, ATPlite luminescence, 48 h; series mostly up to 57.5 µM. In a few lines:
as §2

The subject of assay [8] is HeLa. The description is as above. Particulars: Gynecologic cancer cell panel viability, ATPlite luminescence, 48 h; series mostly up to 57.5 µM. In a few lines:
as §2

Assay [9] has as its system Hek293T. The assay is described as above. Particulars: Gynecologic cancer cell panel viability, ATPlite luminescence, 48 h, control line for the selectivity index; series mostly up to 57.5 µM. An outline of the steps:
as §2

Assay [10] concerns JEG-3. The description is as above. Particulars: Gynecologic cancer cell panel viability, ATPlite luminescence, 48 h; series mostly up to 57.5 µM. In a few lines: as §2
Assay [11] relates to OV90. The description is as above. Particulars: Gynecologic cancer cell panel viability, ATPlite luminescence, 48 h; series mostly up to 57.5 µM. In a few lines:
as §2

In assay [12] the test system is PA-1. The description is as above. Particulars: Gynecologic cancer cell panel viability, ATPlite luminescence, 48 h; series mostly up to 57.5 µM. An outline of the steps:
as §2

Assay [13] has as its system NIH3T3. As to the kind of experiment: Cytotoxic Profiling of Annotated Libraries Using Quantitative High-Throughput Screening (AID 1296008). For max response: % is set by controls: 0 for no effect and ±100 for the full control effect. Note: nearly all actives have a fitted effect of over 60% in size. Note: potency is the fitted concentration of half-maximal effect. Particulars: Five cell lines viability, CellTiter-Glo ATP luminescence, 48-72 h; max response: hits give low values. In a few lines:
as §1

The subject of assay [14] is HACAT. As to the kind of experiment: qHTS assay to identify novel small-molecules to repurpose for Merkel cell carcinoma treatment (AID 1296009). Note: nearly all actives have a fitted effect of over 60% in size. Particulars: MCC and control cell lines, CellTiter-Glo viability, 72 h; at 44.8 µM (top of the series) unless noted. In a few lines:
(§3)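 Cell viability measured by CellTiter-Glo following 72 hr compound treatment at 37 degree celsius, with NPC and MIPE libraries tested in 8- and 11-point concentration series.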

For assay [15], the system named is NIH3T3. Described as above. Particulars: MCC and control cell lines, CellTiter-Glo viability, 72 h; series mostly up to 44.8 µM. In a few lines: as §3

The structures appear in SMILES notation. Inconclusive results are not listed. Values without a mark were called inactive. Activity calls are given as the source filed them. Calls come from the whole dose curve; as a rule, active = well fitted curve in the direction sought with a large enough effect; inconclusive = small, poorly fitted or top-dose-only effect, or another doubt; inactive = no such curve, though single readings can be large; an effect the other way counts as inactive or inconclusive.

In the case of `C=C1/C(=C/C=C2\CCC[C@]3(C)[C@@H]([C@H](C)/C=C/[C@H](O)C4CC4)CC[C@@H]23)C[C@@H](O)C[C@@H]1O`, the max response was -7.4% in assay [1], -5.44% in assay [2] and 7.77% in assay [3]. Moreover, the Potency entry in assay [4], in assay [5], in [6], in [7], in assay [8] and in [9] was “inactive” each time. Further, the Potency entry in [10], in assay [11] and in assay [12] was “inactive” in each case.

Regarding `CCO[C@H]1CN(C2CCC(O)(c3ccc4c(c3)OCO4)CC2)C[C@@H]1NC(=O)CNC(=O)c1cccc(C(F)(F)F)c1` (some centres not stated), the max response in [1] is 1.15%; in [2], 1.49%; in assay [3], 7%. The Potency result in [4], in assay [6], in [7], in assay [8], in assay [9] and in [10] was “inactive” each time. The Potency result in assay [11] and in assay [12] was “inactive” in each case.

Consider `COC(CCc1ccc(O)cc1)CC(=O)CCc1ccc(O)cc1` (configuration not stated), for which the max response in assay [1] was 3.53%; in assay [2], -18.6%. Besides, the compound was called inactive in assay [3]. In addition, the Potency result in assay [4], in [6], in assay [7], in [8], in [9] and in assay [11] was “inactive” in each case. The Potency result in [12] was “inactive”.

As for `CC(=O)N[C@H]1[C@H](O[C@H]2CC[C@@]3(C)C(CC[C@]4(C)C3CC=C3C5CC(C)(C)CC[C@]5(C(=O)O)C(O)C[C@]34C)C2(C)C)O[C@H](CO[C@@H]2O[C@H](C)[C@H](O)[C@H](O)[C@H]2O[C@@H]2OC[C@@H](O)[C@H](O)[C@H]2O)[C@@H](O)[C@@H]1O` (some centres not stated), the max response is -3.47% in [1], -18.2% in assay [2] and 3.32% in assay [3]. Besides, the activity change, negative = cytotoxicity in assay [4] was 3.31% [at 11.6 µM]; in [6], 25.2% [at 11.6 µM]; in assay [7], 3.97% [at 11.6 µM]; in assay [8], 4.55% [at 11.6 µM]; in assay [9], -2.18% [at 11.6 µM]; in assay [10], -18.9% [at 11.6 µM]. In addition, the values for the activity change, negative = cytotoxicity in [11] and in [12] were 7.05% [at 11.6 µM] and 4.44% [at 11.6 µM], respectively.

For the compound `O=C(Nc1ccc(Cl)cc1)c1ccccc1NCc1ccncc1`, the max response in assay [1] was 0.592%; in assay [2], -24.7%; in assay [3] it was -12.3%. In addition, the Potency result in assay [4], in assay [5], in assay [6], in [7], in assay [8] and in [9] was “inactive” throughout. For the same compound, the Potency entry in assay [10], in assay [11] and in assay [12] was “inactive” each time.

Regarding `CCOC(=O)c1ccc(OCCC2CCN(c3ccc(C)nn3)CC2)cc1`, the max response in assay [1] was -21.9%; in assay [13], -0.794%. In addition, the compound was classed as inactive in assay [2] and in assay [14]. The Potency entry in [4], in [5], in [6], in assay [7], in [8] and in assay [9] was “inactive” in each case. The Potency result in assay [10], in assay [11] and in [12] was “inactive” each time.

Consider `CC(=O)O[C@H]1CC(C)(C)CC2[C@]13CO[C@@]21CCC2[C@@]4(C)CC[C@H](O[C@@H]5OC[C@H](O[C@@H]6O[C@H](CO)[C@@H](O)[C@H](O)[C@H]6O[C@@H]6OC[C@@H](O[C@@H]7O[C@H](CO)[C@@H](O)[C@H](O)[C@H]7O)[C@H](O)[C@H]6O)[C@H](O)[C@H]5O[C@@H]5O[C@H](CO)[C@@H](O)[C@H](O)[C@H]5O)[C@@](C)(CO)C4CC[C@@]2(C)[C@]1(C)C[C@H]3O` (some centres not stated), for which the Potency in assay [1] was 2190 nM (active); in assay [9] it was 2820 nM (active). Besides, the max response is 2.18% in assay [2] and -6.99% in [3]. Besides, the activity change, negative = cytotoxicity was -12% [at 6.55 µM] in assay [6] and -20% [at 6.55 µM] in assay [8].

With `C/C=C/CCC1Cc2cc(O)c(CCCC)c(O)c2C(=O)O1` (configuration not stated), the result in [1], in [2] and in assay [14] was inactive. Also, in [13], the max response is 2.45%. Further, the Potency result in assay [4], in assay [5], in assay [6], in assay [7], in assay [8] and in [9] was “inactive” in each case. In addition, the Potency entry in assay [10], in [11] and in assay [12] was “inactive” each time.

For the compound `Cc1c(Cl)cccc1S(=O)(=O)Nc1nc(NCCc2ccccc2)nc2c1CN(Cc1ccccc1)CC2`, the max response in assay [1] is 4.69%. For the same compound, the outcome in assay [2], in assay [13] and in assay [14] was inactive. Moreover, the Potency result in [15], in assay [4], in [5], in assay [6], in assay [7] and in assay [8] was “inactive” in each case. The Potency entry in assay [9], in assay [10], in assay [11] and in assay [12] was “inactive” each time.

Regarding `CN(C)C(CCOc1cccc2ccccc12)c1ccccc1` (configuration not stated), the max response in [1] was -16.3%. The call in [2], in [13] and in assay [14] was inactive. The Potency entry in assay [15], in [4], in assay [6], in [7], in assay [8] and in assay [9] was “inactive” throughout. For the same compound, the Potency result in [10] and in assay [12] was “inactive” throughout.

Regarding `O[C@@](Cc1ncc(CC2(C(F)(F)F)CC2)[nH]1)(c1ccc(-n2cccn2)cc1)C(F)(F)F`, the call in assay [1], in assay [2] and in assay [14] was inactive. In addition, the max response in assay [13] is -24.1%. In addition, the Potency result in assay [4], in assay [5], in [6], in assay [7], in assay [8] and in assay [9] was “inactive” each time. For the same compound, the Potency entry in assay [10], in [11] and in [12] was “inactive” in each case.

With `CCN(CCNC(=O)Nc1ccccc1Br)c1cccc(C)c1`, the max response in assay [1] was -1.67%; in [2], 0.35%; in [3], 2.25%. Further, the Potency result in assay [5], in assay [6], in [7], in assay [8], in assay [9] and in assay [11] was “inactive” in each case. For the same compound, the Potency result in [12] is “inactive”.

As for `Cc1cc(C(=O)Cn2cc(C#N)ccc2=O)c(C)n1Cc1ccccc1`, the max response in [1] was -5.73%. Also, the compound was called inactive in assay [2], in assay [13] and in assay [14]. The Potency entry in assay [15], in assay [4], in [5], in assay [6], in assay [7] and in assay [8] was “inactive” in each case. Also, the Potency result in assay [10], in assay [11] and in assay [12] was “inactive” throughout.

Regarding `CCN(CC)C(=O)C(c1ccccc1)N1CCN(c2ccc(NC(=O)c3ccccc3-c3cccnc3)cc2F)CC1` (configuration not stated), the max response in assay [1] is -1.45%. The result in [2], in assay [13] and in assay [14] was inactive. Besides, the Potency result in [15], in assay [4], in assay [5], in assay [6], in assay [7] and in assay [8] was “inactive” throughout. For the same compound, the Potency result in assay [9], in assay [10], in [11] and in assay [12] was “inactive” in each case.

Turning to `O=C(Nc1nc2ccc([N+](=O)[O-])cc2s1)C1CCCCC1`, the max response is -7.28% in assay [1] and -1.61% in [13]. In addition, the outcome in assay [2] and in assay [14] was inactive. In addition, the Potency result in assay [4], in assay [5], in assay [6], in assay [8], in assay [9] and in assay [10] was “inactive” throughout. The Potency entry in assay [11] and in assay [12] was “inactive” in each case.

In the case of `O=C(NO)c1ccc(CC(=O)N(CCO)c2ccccc2)cc1`, the max response is 0.727% in [1] and -4.33% in assay [13]. In addition, the result in [2] and in assay [14] was inactive. In addition, the Potency entry in [4], in assay [5], in assay [6], in [7], in [8] and in assay [9] was “inactive” in each case. Also, in assay [11], the Potency entry was “inactive”.
